Results filed as inconclusive are left out. Calls of active or inactive are those of the source. Unless noted, the call rests on the fitted dose curve; in most records, active means well fitted curve in the direction sought with a large enough effect in the repeat runs; inconclusive means weak or mixed curves; inactive means no such curve, though single readings can be large; an effect the other way counts as inactive or inconclusive.
How the values were obtained:
[1] = qHTS assay to identify small molecule agonists of the NFkB signaling pathway - cell viability counter screen (AID 1159515; calls by dose curve; further: series mostly up to about 61 µM; on the % scale 0 is the no-effect control and ±100 the full control effect; nearly all actives have a fitted effect of over 55% in size)
In short: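 Parallel cytotoxicity counter screen in ME-180 cells carrying an NFkB-response-element beta-lactamase reporter, 2,000 cells/well. Compound exposure lasted 5 hr at 37 C, 5% CO2. Cell viability was quantified by CellTiter-Glo luminescence.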

[2] = qHTS assay to identify small molecule agonists of the endoplasmic reticulum stress response signaling pathway (AID 1159516; active means well fitted activation curve with a large enough effect in the signal ratio in the repeat runs, not every such curve was filed as active; the % refers to the signal ratio; further: on the % scale 0 is the no-effect control and ±100 the full control effect)
In short: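 Using a HeLa line with an ESRE-driven beta-lactamase gene, agonist activity was measured by FRET substrate fluorescence (460 and 530 nm emission) after cells were treated with compounds for 5 hr at 37 C and 5% CO2.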

[3] = qHTS assay to identify small molecule agonists of the endoplasmic reticulum stress response signaling pathway - cell viability counter screen (AID 1159517; calls by dose curve;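 further: HeLa cells carrying an ER stress response element beta-lactamase reporter; series mostly up to about 61 µM; on the % scale 0 is the no-effect control and ±100 the full control effect; nearly all actives have a fitted effect of over 50% in size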)
In short: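 Steps: seed 1,500 ESRE-bla HeLa cells per well; incubate overnight at 37 C, 5% CO2; add compounds in DMSO for 5 hr; run FRET substrate 2 hr RT; add CellTiter-Glo, wait 30 min, read luminescence.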

[4] = qHTS assay to identify small molecule antagonists of the retinoid-related orphan receptor gamma (ROR-gamma) signaling pathway - cell viability counter screen (AID 1159520); further: on the % scale 0 is the no-effect control and ±100 the full control effect; nearly all actives have a fitted effect of over 50% in size
In short: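 Tet-on ROR gamma CHO cells were given compounds for 2 hr, then doxycycline hyclate at 1 uM final, and incubated 16 hr at 37 C. Viability was measured as ATP content by CellTiter-Glo luminescence.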

[5] = molecular target: Nuclear receptor ROR-gamma (Homo sapiens) (UniProt P51449); experiment: qHTS assay to identify small molecule antagonists of the retinoid-related orphan receptor gamma (ROR-gamma) signaling pathway (AID 1159521; further: nearly all actives have a fitted effect of over 50% in size; further: potency means the concentration at half of the fitted maximal effect)
In short: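 Test compounds were applied to Tet-on RORγ CHO cells 2 h ahead of doxycycline hyclate (1 uM final). Luciferase reporter activity was quantified by luminescence after 16 h at 37 C and 5% CO2.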

[6] = qHTS assay to identify small molecule agonists of the AP-1 signaling pathway - cell viability counter screen (AID 1159525; calls by dose curve; further: nearly all actives have a fitted effect of over 55% in size)
In short: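 Same-well cytotoxicity counter screen of the Tox21 10K library in ME-180 cells. The readout is ATP-dependent luminescence after 5 h compound treatment. Data are normalised to DMSO and tetra n-octyl ammonium bromide controls.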

[7] = qHTS assay to identify small molecule agonists of the AP-1 signaling pathway (AID 1159526; calls by dose curve; further: on the % scale 0 is the no-effect control and ±100 the full control effect)
[8] = qHTS assay to identify small molecule agonists of the RXR signaling pathway - cell viability counter screen (AID 1159529); further: series mostly up to about 77 µM; on the % scale 0 is the no-effect control and ±100 the full control effect; nearly all actives have a fitted effect of over 50% in size
In short: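 Compounds dissolved in DMSO were pinned onto HEK 293T cells carrying a beta-lactamase reporter under RXR-alpha control and incubated 16 hr. Cytotoxicity was then quantified by CellTiter-Glo luminescence.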

[9] = qHTS assay to identify small molecule antagonists of the retinoic acid receptor (RAR) signaling pathway (AID 1159552; further: nearly all actives have a fitted effect of over 50% in size; further: potency means the concentration at half of the fitted maximal effect)
In short: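 Test chemicals and DMSO controls were pin-transferred onto C3RL4 cells a day after seeding; retinol (1 uM final) followed at once. Luminescent reporter output was quantified after 6 hr of co-incubation and 30 min with detection reagent.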

[10] = qHTS assay to identify small molecule agonists of the retinoic acid receptor (RAR) signaling pathway (AID 1159553); further: on the % scale 0 is the no-effect control and ±100 the full control effect
In short: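 Quantitative high-throughput format: the Tox21 10K library was tested on C3RL4 RARE-luciferase cells for 6 hr at 37 C and 5% CO2, with luminescence measured after a 30 min room-temperature reagent step.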

[11] = qHTS assay to identify small molecule antagonists of the estrogen related receptor (ERR) signaling pathway from Tox21 library - cell viability counter screen (AID 1224834); further: nearly all actives have a fitted effect of over 30% in size; further: potency means the concentration at half of the fitted maximal effect
In short: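 Compounds in DMSO were pinned onto ERR cells that had been incubated for 6 h, and the plates were held at 37 C for 17.5 h. CellTiter-Fluor reagent was then added and fluorescence was measured after 30 min.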

[12] = molecular target: Luciferin 4-monooxygenase (Photinus pyralis) (UniProt P08659); experiment: qHTS assay to identify small molecule inhibitors of firefly luciferase (AID 1224835); further: series mostly up to about 120 µM; on the % scale 0 is the no-effect control and ±100 the full control effect; nearly all actives have a fitted effect of over 25% in size
In short: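 Biochemical qHTS: compounds run as interplate titrations against purified firefly enzyme, with D-luciferin and ATP each at its KM concentration. Light output recorded by CCD imaging.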

[13] = qHTS assay to identify small molecule agonists of the constitutive androstane receptor (CAR) signaling pathway - cell viability counter screen (AID 1224836); further: series mostly up to about 92 µM; on the % scale 0 is the no-effect control and ±100 the full control effect; nearly all actives have a fitted effect of over 45% in size
In short: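 23 h treatment, 37 C, 5% CO2. Cell line: HepG2 stably expressing hCAR with a CYP2B6-2.2kb construct. Co-treatment: PK11195, 0.75 uM final. Read-out: CellTiter-Fluor fluorescence intensity.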

[14] = qHTS assay to identify small molecule antagonists of the retinoid acid receptor (RAR) signaling pathway - cell viability counter screen (AID 1159551); further: on the % scale 0 is the no-effect control and ±100 the full control effect; nearly all actives have a fitted effect of over 35% in size
In short: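 ATP-based viability, C3RL4 cells, 6 h at 37 C with 1 uM final retinol co-added after compound; luminescence read 30 min post CellTiter-Glo, RT.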

[15] = qHTS assay to identify small molecule antagonists of the estrogen related receptor (ERR) signaling pathway - cell viability counter screen (AID 1224818);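 further: series mostly up to about 46 µM; viability measured after 17.5 h of compound exposure; on the % scale 0 is the no-effect control and ±100 the full control effect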
In short: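 Quantitative high-throughput viability counter screen in ERR cells. Compounds (DMSO) incubated 17.5 h at 37 C; read-out was CellTiter-Fluor fluorescence.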

Chain of Luciferin 4-monooxygenase (Photinus pyralis) (P08659 whole entry, looked up): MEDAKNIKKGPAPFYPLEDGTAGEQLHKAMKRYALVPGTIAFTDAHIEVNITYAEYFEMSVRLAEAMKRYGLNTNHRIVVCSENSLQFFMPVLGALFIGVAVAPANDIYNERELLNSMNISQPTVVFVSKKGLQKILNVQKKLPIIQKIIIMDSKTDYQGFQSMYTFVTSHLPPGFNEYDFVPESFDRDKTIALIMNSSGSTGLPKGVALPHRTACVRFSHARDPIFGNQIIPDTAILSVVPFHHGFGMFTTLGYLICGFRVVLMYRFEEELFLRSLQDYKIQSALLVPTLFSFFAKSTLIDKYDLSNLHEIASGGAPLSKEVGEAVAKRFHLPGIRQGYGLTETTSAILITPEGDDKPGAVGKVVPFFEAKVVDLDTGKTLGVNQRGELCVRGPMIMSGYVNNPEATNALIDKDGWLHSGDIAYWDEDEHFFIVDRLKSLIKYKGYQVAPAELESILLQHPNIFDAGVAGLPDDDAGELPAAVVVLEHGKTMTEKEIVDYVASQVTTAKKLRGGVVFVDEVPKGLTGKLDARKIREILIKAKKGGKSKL

Cn1c(=O)c2c(ncn2CC(O)CO)n(C)c1=O (configuration not stated)
inactive: Potency [1] | Potency [2] | outcome [3] | Potency [4] | Potency [5] | Potency [6] | Potency [7] | Potency [8] | Potency [9] | Potency [10] | Potency [11] | Potency [12] | Potency [13]

CN1CCN(C2=Nc3cc(Cl)ccc3Nc3ccccc32)CC1
inactive: Potency [1] | Potency [2] | outcome [3] | Potency [4] | Potency [5] | Potency [6] | Potency [7] | Potency [14] | Potency [9] | Potency [10] | outcome [15] | Potency [12]
active: Potency [11] 26.6 µM

COc1ccc(C(C)=O)cc1
inactive: Potency [1] | Potency [2] | outcome [3] | Potency [4] | Potency [5] | Potency [6] | Potency [7] | Potency [8] | Potency [10] | Potency [11] | Potency [12] | Potency [13]

O=C1c2cccc(O)c2C(=O)c2c(O)cc(CO)cc21
inactive: Potency [1] | Potency [2] | outcome [3] | Potency [4] | Potency [5] | Potency [6] | Potency [7] | Potency [14] | Potency [9] | Potency [12]

CCN1CCC[C@H]1CNC(=O)c1c(OC)ccc(Br)c1OC
inactive: Potency [1] | Potency [2] | outcome [3] | Potency [4] | Potency [5] | Potency [6] | Potency [7] | Potency [8] | Potency [9] | Potency [10] | Potency [11] | Potency [12] | Potency [13]

CCC(=O)OC(C)(C)C1CC=C(C)CC1 (configuration not stated)
inactive: Potency [1] | Potency [2] | outcome [3] | Potency [4] | Potency [5] | Potency [6] | Potency [7] | Potency [14] | Potency [9] | Potency [10] | Potency [11] | Potency [12] | Potency [13]

OCCC1CCCCN1 (configuration not stated)
inactive: Potency [1] | Potency [2] | outcome [3] | Potency [4] | Potency [5] | Potency [6] | Potency [7] | Potency [8] | Potency [14] | Potency [10] | Potency [11] | Potency [12] | Potency [13]

CCCC[C@H]1CN(CC2CCOCC2)C(=O)OC12CCN(C1(C)CCN(C(=O)c3c(C)ncnc3C)CC1)CC2
inactive: Potency [1] | Potency [2] | outcome [3] | Potency [4] | Potency [5] | Potency [6] | Potency [7] | Potency [8] | Potency [14] | Potency [11] | Potency [12]

CCN(CC)CCOc1ccc2c(c1)C(=O)c1cc(OCCN(CC)CC)ccc1-2
inactive: Potency [1] | Potency [2] | outcome [3] | Potency [4] | Potency [5] | Potency [6] | Potency [7] | Potency [14] | Potency [9]

CCOc1cc(OCC)c(C(=O)CCC(=O)O)cc1OCC
inactive: Potency [1] | Potency [2] | outcome [3] | Potency [4] | Potency [5] | Potency [6] | Potency [7] | Potency [8] | Potency [9] | Potency [10] | Potency [11] | Potency [12] | Potency [13]

C=C(C)C(=O)OCCN(C)C
inactive: Potency [1] | Potency [2] | outcome [3] | Potency [4] | Potency [5] | Potency [6] | Potency [7] | Potency [8] | Potency [14] | Potency [10] | Potency [11] | Potency [12] | Potency [13]

NCc1ccccc1
inactive: Potency [1] | Potency [2] | outcome [3] | Potency [4] | Potency [5] | Potency [6] | Potency [7] | Potency [8] | Potency [14] | Potency [11] | Potency [12] | Potency [13]

O=C(CCN1CCN2CCCC2C1)N1c2ccccc2Sc2ccc(Cl)cc21 (configuration not stated)
inactive: Potency [1] | Potency [2] | outcome [3] | activity, negative = cytotoxicity [4] -0.0801% [at 19 µM] | activity change, negative = inhibition [5] -2.48% [at 19 µM] | viability change, negative = cytotoxic [6] -1.69% [at 15.8 µM] | activation [7] -5.81% [at 15.8 µM] | activity change, negative = cytotoxicity [14] -0.0558% [at 19 µM] | activity, negative = inhibition [9] -11.3% [at 19 µM] | Potency [10] | viability change, negative = cytotoxic [11] -8.93% [at 19 µM] | activity change, negative = inhibition [12] -1.42% [at 23.6 µM]

N#CCCNCCC#N
inactive: Potency [1] | Potency [2] | outcome [3] | Potency [4] | Potency [5] | Potency [6] | Potency [7] | Potency [8] | Potency [11] | Potency [12] | Potency [13]

CC(C)(C)C(=O)OCOP(=O)(COCCn1cnc2c(N)ncnc21)OCOC(=O)C(C)(C)C
inactive: Potency [1] | Potency [2] | outcome [3] | Potency [4] | Potency [6] | Potency [7] | Potency [14] | Potency [11] | Potency [12]
active: Potency [5] 11.9 µM | Potency [9] 3.76 µM

CC(=O)O[C@@H]1C(=O)O[C@@H]2[C@H]1OC(=O)[C@@H]2OC(C)=O
inactive: Potency [1] | Potency [2] | outcome [3] | Potency [4] | Potency [5] | Potency [6] | Potency [7] | Potency [8] | Potency [14] | Potency [10] | Potency [11] | Potency [12] | Potency [13]

N[C@H]1C(O)O[C@H](CO)[C@H](O)[C@@H]1O (some centres not stated)
inactive: Potency [1] | Potency [2] | outcome [3] | Potency [4] | Potency [5] | Potency [6] | Potency [7] | Potency [14] | Potency [9] | Potency [10] | Potency [11] | Potency [12] | Potency [13]

CCN(CC)C(C)=O
inactive: Potency [1] | Potency [2] | outcome [3] | Potency [4] | Potency [5] | Potency [6] | Potency [7] | Potency [14] | Potency [9] | Potency [10] | Potency [11] | Potency [12] | Potency [13]

O=S(=O)(O)c1ccc(O)c2ncccc12
inactive: Potency [1] | Potency [2] | outcome [3] | Potency [4] | Potency [5] | Potency [6] | Potency [7] | Potency [8] | Potency [11] | Potency [12] | Potency [13]

FC(F)(F)C(F)(F)C(F)(F)C(F)(F)C(F)(F)C(F)(F)CCI
inactive: Potency [1] | Potency [2] | outcome [3] | Potency [4] | Potency [5] | Potency [6] | Potency [7] | Potency [14] | Potency [9] | Potency [10] | Potency [11] | Potency [13]

CC1(C)[C@H]2CC[C@]1(C)[C@H](O)C2
inactive: Potency [1] | Potency [2] | outcome [3] | Potency [4] | Potency [5] | Potency [6] | Potency [7] | Potency [8] | Potency [14] | Potency [12] | Potency [13]

From PubChem BioAssay (Tox21)
